# Wee1 stabilizer = inhibitors of human Wee1 degradation | P30291 | HeLa Luc-Wee1K328M stability, luciferase luminescence; 100% = proteasome inhibitor MG132 effect | AID 1321 | reporter increase, % at 5 µM | 220,000 tested, 1.2% active;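 active means activation above the mean of all tested compounds plus 3 SD, set per screening run, cut at about 8.8% in these data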;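 further: cells exposed to compound for 20 h before luminescence read; 0% = DMSO alone and 100% = MG132 at 30 µM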
# Target sequence (P30291 whole entry K328M): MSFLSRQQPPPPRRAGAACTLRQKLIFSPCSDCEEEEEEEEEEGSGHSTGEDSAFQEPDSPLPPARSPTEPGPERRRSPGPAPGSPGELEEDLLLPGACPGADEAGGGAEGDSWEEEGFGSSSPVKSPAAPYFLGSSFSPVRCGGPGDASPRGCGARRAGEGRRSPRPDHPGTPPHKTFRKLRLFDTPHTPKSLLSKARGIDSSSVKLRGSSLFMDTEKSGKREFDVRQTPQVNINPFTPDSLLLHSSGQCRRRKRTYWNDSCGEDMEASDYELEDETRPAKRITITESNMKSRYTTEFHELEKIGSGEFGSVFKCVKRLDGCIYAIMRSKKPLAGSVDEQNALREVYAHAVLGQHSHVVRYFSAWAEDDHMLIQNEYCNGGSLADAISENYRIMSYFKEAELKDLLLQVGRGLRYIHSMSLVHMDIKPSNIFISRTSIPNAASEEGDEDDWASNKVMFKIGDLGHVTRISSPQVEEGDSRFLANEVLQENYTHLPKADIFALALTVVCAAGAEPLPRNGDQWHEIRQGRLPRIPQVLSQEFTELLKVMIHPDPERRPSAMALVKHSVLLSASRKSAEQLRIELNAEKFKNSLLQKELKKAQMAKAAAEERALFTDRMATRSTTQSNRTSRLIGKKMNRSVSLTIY
# Hsp70 act = Hsp70 transcriptional activation, primary screen; HeLa Hsp70 promoter luciferase reporter, luminescence; scaled: vehicle 0, proteasome-inhibitor control 100%; activation, % at 10 µM; 200,000 tested, 0.04% active;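 active means activation above the mean across all tested compounds plus 3 SD, cutoff set per campaign, cut at about 5.5% in these data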;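 further: 100% = MG132 at 30 µM as the positive control and 0% = DMSO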
# Arbovirus anti = arbovirus infection inhibition | 200,000 tested, 0.37% active | arbovirus infection cell-based antiviral screen | AID 1251 | inhibition, % at 10 µM; in the data active means inhibition above about 30%
# Efa HMGR inh = E. faecalis class II HMG-CoA reductase inhibition; purified E. faecalis HMGR, NADPH absorbance 340 nm kinetic; inhibition, % at 10 µM; 190,000 tested, 0.41% active;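 active means inhibition above a set limit, the median over all tested compounds plus 3 SD, cut at about 9.5% in these data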;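 further: enzyme runs in reverse so mevalonate oxidation gives rising NADPH absorbance; 0% = complete reaction with DMSO and 100% = background rate lacking mevalonate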
# PKD1 kinase inh = blocks activity of human protein kinase D1; Q15139; inhibition, % (concentration not given with the values); PKD1 kinase fluorescence polarization assay; 200,000 tested, 0.056% active; AID 797; in the data active means inhibition above about 50%
# Wee1 degr conf = human Wee1 degradation inhibition, confirmation; shares compounds with Wee1 stabilizer; HeLa Luc-Wee1K328M degradation, luminescence; vehicle 0%, proteasome-blocked wells 100%; activation, % at 5 µM; 1,100 tested, 4% active; AID 1410; in the data active means activation above about 8.9%
# * hit, by the source's call; nt = no result given. Only some compounds are listed: those with a hit (about 2% of all), similar ones and a draw of the others.
SMILES,Wee1 stabilizer,Hsp70 act,Arbovirus anti,Efa HMGR inh,PKD1 kinase inh,Wee1 degr conf
Cn1c(=O)c2c(ncn2CCC(=O)N/N=C/c2cccnc2)n(C)c1=O,4,nt,nt,nt,nt,nt
CCCCC(=O)Nc1nnc(-c2ccco2)o1,-4,0,19,5,2,nt
CC(COc1ccccc1)N1CCC(CO)(Cc2ccccc2)CC1 (configuration not stated),-1,0,-15,1,-3,nt
CCOCCCNC(=S)N1CCC(C(=O)c2ccc3c(c2)OCCO3)CC1,3,0,0,-1,-2,nt
CN1CCN(c2oc(Cc3cccc4ccccc34)nc2C#N)CC1,13*,nt,nt,nt,nt,0
CSc1ccccc1C(=O)NC1CCCCCC1,14*,0,-6,3,-3,2
COc1cc(OC)c(OC)cc1CN1CCN(Cc2cccn2C)CC1,0,0,2,-3,-5,nt
O=C(CC(=O)c1ccccc1O)c1cccc(F)c1,11*,2,-17,-11,-8,4
CCOc1ccc(NC(=O)C(Cc2ccccc2)NC(=O)C2CCCCC2)cc1 (configuration not stated),-1,0,-10,4,2,nt
CC(=O)N1CCc2cc(N=NC3=C(O)CC(C)(C)CC3=O)ccc21,17*,0,-2,-2,-1,-1
CC(C)CNC(=S)NNC(=O)CC(C)O (configuration not stated),11*,0,2,-7,6,1
O=C(O)CC12CC3CC(C1)CC(n1ncc(NCc4ccccc4Cl)c(Cl)c1=O)(C3)C2,0,nt,nt,nt,nt,nt
C/C(=N\NC(=O)CCc1ccccc1)C1C(=O)c2ccccc2C1=O,13*,0,-24,-11,6,-1
O=C(Nc1ccc2sccc2c1)c1cccc(N2C(=O)CCC2=O)c1,15*,0,2,-6,-5,4
COc1ccc(NC(=O)c2ccc(Cl)c(NC(=O)c3ccncc3)c2)cc1,12*,0,2,3,-6,-3
COc1cc(NC(=O)c2n[nH]c(=O)c3ccccc23)cc(OC)c1,-1,nt,nt,nt,nt,nt
O=C(NCC1CCCO1)c1ccc(NS(=O)(=O)c2cccs2)cc1 (configuration not stated),-4,nt,nt,nt,nt,nt
CC1=C(C)CC(C(=O)NNC(=O)c2csc(C)c2C)C(C(=O)O)C1 (configuration not stated),5,0,8,-4,5,nt
CCn1cc(CNCc2c(C(=O)N3CCCCC3)nc3c(C)cccn23)cn1,-1,0,-2,-7,5,nt
CCN(CC(=O)NCc1cccs1)c1ccc(S(=O)(=O)N2CCCC2)cn1,14*,0,16,8,-3,2
O=C(c1ccco1)N1CCN(CCCCOc2ccc(F)cc2)CC1,0,0,11,2,-8,nt
Cc1cc(N2CCCCC2)nc2ccccc12,2,0,0,0,1,nt
COc1ccc(NC(=O)COc2ccc(C(=O)NC3CCCc4ccccc43)cc2OC)cc1 (configuration not stated),16*,0,-12,-1,-5,3
CCOc1ccc(N2C(=O)CC(Sc3nc(C)cc(C)n3)C2=O)cc1 (configuration not stated),5,0,2,0,-2,nt
O=C(CSc1nc2nn(-c3ccccc3)c(=O)c-2c2n1CCCCC2)NCCCc1ccccc1,18*,0,15,-1,-3,2
SMILES,Wee1 stabilizer,Hsp70 act,Arbovirus anti,Efa HMGR inh,PKD1 kinase inh,Wee1 degr conf
COC(=O)c1ccccc1NC(=O)Cn1c(CCC(=O)O)ccc1-c1cccs1,17*,0,-1,2,-2,7
O=C(Nc1ccc(Oc2ccc(NC(=O)C3CCCO3)cc2)cc1)C1CCCO1 (configuration not stated),-1,0,5,2,-17,nt
CC1CCCN(C(=S)Nc2ccc3nc4n(c(=O)c3c2)CCCCC4)C1 (configuration not stated),-2,0,-1,0,3,nt
Cc1occc1C(=O)N/N=C/C(Br)=C\c1ccccc1,28*,nt,nt,nt,nt,5
Cc1occc1C(=O)N/N=C/C=C/c1ccccc1,4,0,4,-3,0,nt
Cc1nc2ccc(F)cc2cc1C(=O)Nc1ccc(Cl)c(Cl)c1,15*,0,-3,-8,-8,0
O=C(CNC(=O)c1ccc(S(=O)(=O)N2CCCC2)cc1)N/N=C/c1ccccc1,-1,0,-1,4,-17,nt
CCC(CC)c1nn2c(N)c(/C=C3\C=Nc4ccccc43)c(=O)nc2s1,-2,nt,nt,nt,nt,nt
O=C(CSc1nc2[nH]ncc2c(=O)n1-c1ccccc1)N1CCCCCC1,12*,0,5,-5,-1,2
O=C(NNS(=O)(=O)c1ccc(C(=O)NC2CCCC2)cc1)c1ccncc1,5,0,14,0,4,nt
CC1CC(C)(C)NC(=S)N1CCCC(=O)Nc1ccc2c(c1)OCCO2 (configuration not stated),-3,0,0,-7,-1,nt
COc1ccc(-c2nc(NC(=O)c3n[nH]c(=O)c4ccccc34)sc2C)cc1,32*,0,44*,2,-12,-3
CCOc1ccc(/C=N/NC(=O)Cc2cccs2)cc1,14*,nt,nt,nt,nt,0
COC(=O)c1cc(NC(=O)c2cc(-c3ccc(OC)cc3)oc2C(F)(F)F)ccc1N1CCOCC1,12*,nt,nt,nt,nt,2
COc1ccc(N2C(=O)CSC2c2ccccc2[N+](=O)[O-])cc1 (configuration not stated),-1,1,-2,-3,2,nt
COc1cccc(-c2nn(-c3ccccc3)cc2/C=C(/NC(=O)c2ccccc2)C(=O)O)c1,-1,nt,nt,nt,nt,nt
O=C(O)CCNC(=S)Nc1cccc(F)c1,3,nt,nt,nt,nt,nt
O=C(Nc1cccc(Br)c1)c1ccc(OC2CSC2)cc1,14*,0,-14,-5,-3,1
O=C1CN(CC(=O)Nc2cccc(Cl)c2Cl)c2ccccc2N1,0,0,-8,-2,7,nt
Cc1cc(O)c(-c2cc(C(=O)Nc3cccnc3)[nH]n2)cc1C,18*,nt,nt,nt,nt,4
CC(C)(C)NC(=O)NCCc1ccccc1,13*,nt,nt,nt,nt,-1
CCN(CC)c1ccc(/C=N/NC(=O)c2cnccn2)cc1,15*,0,-9,-6,1,19*
